# Results reported in the supplement of paper PMC7156485.
# ± gives the standard deviation of the averaged measurements.
# Key:
# Settings in all cases: concentration: 10 µM; 24 h
# HCC1569 [1] = assay: cell number relative to DMSO (% of DMSO); higher = more cells (less growth inhibition / toxicity)
# Procedure, shortened: (§1)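 HCC1569 and TDF cells were seeded at 800 per well in 384-well plates in RPMI with 10% FBS and treated with compounds at 10 µM for 24 h at 37 °C, in triplicate. After fixation in 3.7% formaldehyde, cells were stained with a rabbit anti-H1.0 antibody, an AlexaFluor 647 secondary and DAPI, and six fields per well were imaged at ×10. H1.0 nuclear intensity or cell number is given as percent of the plate control, using the median of replicates, with HCC1569 values smoothed for positional effects.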
# TDF [2] = assay: as above
# Procedure, shortened: as §1
# TDF [3] = assay: H1.0 immunofluorescence intensity relative to DMSO (% of DMSO); higher = stronger H1.0 induction, active = 120 or more
# Procedure, shortened: as §1
# HCC1569 [4] = assay: H1.0 immunofluorescence intensity relative to DMSO (% of DMSO); higher = stronger H1.0 induction, active = 140 or more
# Procedure, shortened: as §1
# 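Throughout, for H1.0 immunofluorescence intensity relative to DMSO: TDF is a line of transformed human dermal fibroblasts of mesenchymal origin.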
# 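Throughout, for cell number relative to DMSO: TDF denotes transformed human dermal fibroblasts of mesenchymal origin.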
Structure (SMILES),cell number (HCC1569 [1]),cell number (TDF [2]),H1.0 immunofluorescence intensity (TDF [3]),H1.0 immunofluorescence intensity (HCC1569 [4])
COc1ccc(C2CC(=O)c3c(O)cc(OC4OC(CO)C(O)C(O)C4OC4OC(C)C(O)C(O)C4O)cc3O2)cc1O (stereo not drawn) [Neohesperidin],99.8,104,107 (inactive),96.3 (inactive)
Nc1nc2ccc(OC(F)(F)F)cc2s1 [Riluzole],98.4,98.6,94.6 (inactive),94.6 (inactive)
CCCCCCCCCCCCCCCC(=O)OC1C(SC)OC(C(NC(=O)C2CC(CCC)CN2C)C(C)Cl)C(O)C1O.Cl (stereo not drawn) [Clindamycin palmitate.HCl],96.5,101,93.3 (inactive),106 (inactive)
S=C(Nc1ccccc1)Nc1nccs1 [1-Phenyl-3-(2-thiazolyl)-2-thiourea],95.5,86.9,99.5 (inactive),102 (inactive)
Cl.Cl.Fc1ccc(C(c2ccc(F)cc2)N2CCN(CC=Cc3ccccc3)CC2)cc1 [Flunarizine dihydrochloride],101,110,89.1 (inactive),97.3 (inactive)
CN1C(C(=O)Nc2ccccn2)=C(O)c2sccc2S1(=O)=O [Tenoxicam],100,87.8,95 (inactive),93.3 (inactive)
CCCCCCCCc1ccc(CCC(N)(CO)CO)cc1.Cl,13.6,17.4,210 (active),173 (active)
NC(N)=S [Thiourea],100,108,92.6 (inactive),99.6 (inactive)
COC1CC(OC2C(C)C(=O)OC(C)C(C)C(OC(C)=O)C(C)C(=O)C3(CO3)CC(C)C(OC3OC(C)CC(N(C)C)C3OC(C)=O)C2C)OC(C)C1OC(C)=O (stereo not drawn) [Troleandomycin],102 ± 2.6,108.1 ± 0.42,97.2 (inactive),94.6 (inactive)
Cc1nc(-c2ccccc2)c(-c2ccncc2)o1,99.2,116,94.1 (inactive),103 (inactive)
"OC1C=CC(Br)C(O)C1O (mixture of isomers) [6-Bromo-4-cyclohexene-1,2,3-triol Mixed Isomers]",99.9,105,97.5 (inactive),112 (inactive)
CC(C)(C)NCC(O)c1cc(O)cc(O)c1.CC(C)(C)NCC(O)c1cc(O)cc(O)c1.O=S(=O)(O)O (stereo not drawn) [Terbutaline hemisulfate],106,105,92.8 (inactive),97 (inactive)
CCn1ccnc1CC1COc2ccccc2O1.Cl (stereo not drawn) [Imiloxan hydrochloride],103,105,88 (inactive),100 (inactive)
CC(N)(COP(=O)(O)O)C(=O)O (stereo not drawn) [2-methyl-O-phosphonoserine],97.7,102,96 (inactive),102 (inactive)
COC(=O)C1C(O)CCC2CN3CCc4c([nH]c5ccccc45)C3CC21.Cl (stereo not drawn) [Rauwolscine hydrochloride],99.9,117,87 (inactive),103 (inactive)
"CC(O)C(O)C1CNc2[nH]c(N)nc(=O)c2N1.Cl.Cl [(6R)-5,6,7,8-Tetrahydro-L-biopterin hydrochloride]",105,110,89.2 (inactive),103 (inactive)
NC(=O)Nc1sc(-c2ccc(F)cc2)cc1C(N)=O,75.6,60.6,96.3 (inactive),177 (active)
NS(=O)(=O)c1ccc(N2CCN(CC[C@@H]3OCCc4ccccc43)CC2)cc1,101,102,99.4 (inactive),104 (inactive)
"CC1(C)CCC=[N+]1[O-] [5,5-Dimethyl-1-pyrroline-N-oxide]",100,105,94.2 (inactive),99.5 (inactive)
COC(=O)C(C)(N)Cc1ccc(O)cc1.Cl (racemic) [alpha-Methyl-DL-tyrosine methyl ester hydrochloride],101,103,93 (inactive),94.3 (inactive)
CN=C(NC#N)NCCSCc1nc[nH]c1C [Cimetidine],102 ± 1.8,100 ± 12,102 (inactive),92.1 (inactive)
O=C(CO)N1CCC(c2[nH]nc(-c3ccc(Cl)cc3)c2-c2ccncn2)CC1,93.2,105,91.3 (inactive),96 (inactive)
CCCCCCC=CCCCCCCCC(=O)O [9(E)-Hexadecenoic acid],99.8,97.4,105 (inactive),105 (inactive)
COc1ccc(-c2cc(=O)c3c(O)c(OC)c(OC)cc3o2)cc1O,68.2,80.2,102 (inactive),139 (inactive)
Nc1nc(OCc2cc(Br)cs2)c2[nH]cnc2n1 [6-[(4-bromo-2-thienyl)methoxy]-1H-purin-2-amine],101,107,97.7 (inactive),113 (inactive)
CCCCCC=CCC=CCC=CCC=CCCCC(=O)OC(COCCCCCCCCCCCCCCCC)COP(=O)([O-])OCC[N+](C)(C)C (stereo not drawn) [Arachidonyl-PAF],98,100,93 (inactive),93.4 (inactive)

Structure (SMILES),cell number (HCC1569 [1]),cell number (TDF [2]),H1.0 immunofluorescence intensity (TDF [3]),H1.0 immunofluorescence intensity (HCC1569 [4])
C=CC(N)CCC(=O)O (racemic),92.9,99,97.3 (inactive),107 (inactive)
COc1ccccc1N1CCN(CC(O)COc2cccc3ccccc23)CC1.Cl.Cl (stereo not drawn) [Naftopidil.2HCl],97.4,98.3,88.6 (inactive),103 (inactive)
Clc1ccc2c(c1)CCc1cccnc1C2=C1CCNCC1 [Desloratadine],98.1,102,109 (inactive),108 (inactive)
CN1CCC(=C2c3ccccc3C=Cc3ccccc32)CC1 [Cyproheptadine],100,83.7,98.2 (inactive),108 (inactive)
Nc1c2c(nc3ccccc13)CCCC2O.O=C(O)C=CC(=O)O (stereo not drawn) [Hydroxytacrine maleate],104,103,96.8 (inactive),83.4 (inactive)
N#CC(=Cc1ccc(O)c(O)c1)C(=O)NCc1ccccc1,95.2,96,91.1 (inactive),121 (inactive)
O=[N+]([O-])c1cccc2cn[nH]c12 [7-Nitroindazole],105,109,90.5 (inactive),92.6 (inactive)
Cn1cc[nH]c1=S [Methimazole],107,103,97.9 (inactive),102 (inactive)
N#CC(=Cc1ccc(O)c(O)c1)C(=O)OCC=Cc1ccccc1,91.9,105,90.5 (inactive),115 (inactive)
CCCCCCCC/C=C\CCCCCCC(O)C(=O)O (stereo not drawn) [(9Z)-2-hydroxy-9-octadecenoic acid],100,88.9,102 (inactive),91.2 (inactive)
CN(N=O)C(=O)NC1C(O)OC(CO)C(O)C1O (stereo not drawn) [Streptozocin],101,102,96.1 (inactive),87.6 (inactive)
COc1ccc2[nH]c(I)c(CCNC(C)=O)c2c1 [2-Iodomelatonin],100,111,92 (inactive),93.2 (inactive)
Cl.Clc1ccc(Cn2c(CN3CCCC3)nc3ccccc32)cc1 [Clemizole hydrochloride],99,112,93.5 (inactive),90.7 (inactive)
CC(C=CC1=C(C)CCCC1(C)C)=CC=CC(C)=CC(=O)O [9-cis Retinoic acid],105 ± 4.8,106 ± 5.2,87.8 (inactive),116 (inactive)
COC(=O)c1c(-c2cc(OC)c(OC)c(OC)c2)c2ccnc(OCc3ncccn3)c2c(=O)n1Cc1ccnc(C)c1.Cl,100,110,94.3 (inactive),95.2 (inactive)
CNCCC(Oc1ccc(C(F)(F)F)cc1)c1ccccc1.Cl (stereo not drawn) [S-(+)-Fluoxetine hydrochloride],91.2,93.3,107 (inactive),111 (inactive)
N[C@@H](CC(=O)O)C(=O)O [L-Aspartic acid],104,108,88.5 (inactive),93.2 (inactive)
O=c1c(O)c(-c2cc(O)c(O)c(O)c2)oc2cc(O)ccc12 [Robinetine],99,105,98.3 (inactive),90.7 (inactive)
COc1cccc2c1C(=O)c1c(O)c3c(c(O)c1C2=O)CC(O)(C(C)=O)CC3OC1CC(N)C(O)C(C)O1 (stereo not drawn) [Daunorubicin],53.3 ± 2.3,8.2 ± 1.4,134 (active),1730 (active)
COc1ccc2c(c1)CCC1C2CCC2(C)C(NCCCCCCN3C(=O)C=CC3=O)CCC12 (stereo not drawn),103,111,88.6 (inactive),103 (inactive)
CSc1cccc(Nc2ncc3cc(-c4c(Cl)cccc4Cl)c(=O)n(C)c3n2)c1,37.3,6.26,145 (active),150 (active)
CCCCOc1ccc(-c2cncc(C(=O)NCc3cccnc3N3CCOCC3)c2)cc1Cl,86.9,104,98.3 (inactive),150 (active)
CCCN1CCCC[C@H]1C(=O)Nc1c(C)cccc1C.Cl.O,99.7,103,99 (inactive),113 (inactive)
COC(=O)C1=COC(C)C2CN3CCc4c([nH]c5ccccc45)C3CC12 (stereo not drawn) [Teterahydroalstonine],102,104,98.8 (inactive),88 (inactive)
CC(=O)NC(CSCC=C(C)CCC=C(C)CCC=C(C)CCC=C(C)C)C(=O)O (stereo not drawn),102,98.3,105 (inactive),95.9 (inactive)
C1CNCCN1.COc1cc(C(O)CO)ccc1O.COc1cc(C(O)CO)ccc1O (stereo not drawn) [MHPG piperazine],100,108,106 (inactive),93.6 (inactive)
